Experimental data as given in PubChem BioAssay (EPA / NIEHS).
Records with an inconclusive call do not appear. Activity calls are given as the source filed them. The calls were made as follows, unless noted: active = hit-call score of the fitted dose curve at least 0.9, where 1 is the maximum; inactive = score below 0.9.

Read-out: E-selectin (Homo sapiens) (UniProt P16581)
Test: BSK_3C_Eselectin: BioMAP Diversity Plus: 3C Assay for Eselectin Biomarker Activity (AID 2283015);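 as to outcome: cell surface E-selectin protein quantified by ELISA 24 h after dosing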
Settings: primary human endothelial cells (HUVEC); actives raise or lower the signal
Summary of the method: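 E-selectin ELISA readout, fitted bidirectionally relative to DMSO, taken 24 h post-dosing in HUVEC cultures of the 3C system. Overt cytotoxicity tracked with sulforhodamine B staining of parallel wells.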

Sequence of E-selectin (Homo sapiens) (P16581 whole entry, looked up): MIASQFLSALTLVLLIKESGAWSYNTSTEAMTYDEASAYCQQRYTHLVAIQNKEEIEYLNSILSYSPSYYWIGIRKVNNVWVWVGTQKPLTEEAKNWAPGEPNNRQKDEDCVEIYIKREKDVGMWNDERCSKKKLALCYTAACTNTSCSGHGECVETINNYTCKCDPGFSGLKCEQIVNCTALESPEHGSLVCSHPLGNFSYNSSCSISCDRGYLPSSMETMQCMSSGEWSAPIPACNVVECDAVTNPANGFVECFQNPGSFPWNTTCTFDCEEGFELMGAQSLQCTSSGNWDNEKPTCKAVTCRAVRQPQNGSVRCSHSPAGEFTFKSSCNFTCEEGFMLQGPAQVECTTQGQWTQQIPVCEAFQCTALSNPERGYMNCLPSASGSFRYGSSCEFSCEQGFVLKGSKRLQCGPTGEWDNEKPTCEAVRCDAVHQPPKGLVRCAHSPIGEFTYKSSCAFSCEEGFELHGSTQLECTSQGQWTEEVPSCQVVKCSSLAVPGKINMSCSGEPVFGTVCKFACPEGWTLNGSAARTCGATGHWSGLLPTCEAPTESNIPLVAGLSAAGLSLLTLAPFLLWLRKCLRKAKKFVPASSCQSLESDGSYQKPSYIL

| SMILES | outcome | AC50 |
| --- | --- | --- |
| CS(=O)(=O)OCCCCOS(C)(=O)=O | inactive |  |
| CCN(CC)C(=O)N(CC)CC | inactive |  |
| Cc1cc(CCC(=O)OCCOCCOCCOC(=O)CCc2cc(C)c(O)c(C(C)(C)C)c2)cc(C(C)(C)C)c1O | inactive |  |
| CN(C)C(=S)SC(=S)N(C)C |  | 19.9 µM (active) |
| C=C(C)C(=O)OCCOCCOCCOCCOC(=O)C(=C)C | inactive |  |
| IC(I)I | inactive |  |

Read-out: Interleukin-1 alpha (IL1a), IL1A (gene 3552)
Test: BSK_BE3C_IL1a: BioMAP Diversity Plus: BE3C Assay for Interleukin-1 alpha (IL1a) Biomarker Activity (AID 2283016)
Settings: primary human bronchial epithelial cells; actives raise or lower the signal
Summary of the method: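 Human primary bronchial epithelial cells, 24 h chemical exposure; IL-1a quantified by ELISA, fitted bidirectionally against DMSO. Cytotoxicity assessed in parallel by SRB total-protein staining at the time of measurement.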

| SMILES | outcome | AC50 |
| --- | --- | --- |
| CS(=O)(=O)OCCCCOS(C)(=O)=O | inactive |  |
| CCN(CC)C(=O)N(CC)CC | inactive |  |
| Cc1cc(CCC(=O)OCCOCCOCCOC(=O)CCc2cc(C)c(O)c(C(C)(C)C)c2)cc(C(C)(C)C)c1O | inactive |  |
| CN(C)C(=S)SC(=S)N(C)C |  | 30.9 µM (active) |
| C=C(C)C(=O)OCCOCCOCCOCCOC(=O)C(=C)C | inactive |  |
| IC(I)I | inactive |  |

Read-out: Monocyte Chemoattractant Protein-1 (MCP1), CCL2 (gene 6347)
Test: BSK_4H_MCP1: BioMAP Diversity Plus: 4H Assay for Monocyte Chemoattractant Protein-1 (MCP1) Biomarker Activity (AID 2283018)
Settings: primary human endothelial cells (HUVEC); actives raise or lower the signal
Summary of the method: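 Human umbilical vein endothelial cells (4H system) exposed to chemicals for 24 h in 96-well format. MCP-1 measured by ELISA; bidirectional fitting against DMSO, with SRB total-protein staining in parallel cultures for cytotoxicity.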

| SMILES | outcome | AC50 |
| --- | --- | --- |
| CS(=O)(=O)OCCCCOS(C)(=O)=O | inactive |  |
| CCN(CC)C(=O)N(CC)CC | inactive |  |
| Cc1cc(CCC(=O)OCCOCCOCCOC(=O)CCc2cc(C)c(O)c(C(C)(C)C)c2)cc(C(C)(C)C)c1O |  | 17.8 µM (active) |
| CN(C)C(=S)SC(=S)N(C)C |  | 29.5 µM (active) |
| C=C(C)C(=O)OCCOCCOCCOCCOC(=O)C(=C)C | inactive |  |
| IC(I)I | inactive |  |

Read-out: Human Leukocyte Antigen - DR isotype (HLADR), HLA-DRA (gene 3122)
Test: BSK_3C_HLADR: BioMAP Diversity Plus: 3C Assay for Human Leukocyte Antigen - DR isotype (HLADR) Biomarker Activity (AID 2283019);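 as to outcome: ELISA of cell-surface HLA-DR on HUVEC 24 h after dosing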
Settings: primary human endothelial cells (HUVEC); actives raise or lower the signal
Summary of the method: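 Bidirectional fitting against DMSO was applied to the HLA-DR ELISA signal from human umbilical vein endothelial cells, 24 h post-dose. Cytotoxicity came from parallel SRB total-protein staining; 3C proliferation was counted by SRB at 48 h.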

| SMILES | outcome | AC50 |
| --- | --- | --- |
| CS(=O)(=O)OCCCCOS(C)(=O)=O | inactive |  |
| CCN(CC)C(=O)N(CC)CC | inactive |  |
| Cc1cc(CCC(=O)OCCOCCOCCOC(=O)CCc2cc(C)c(O)c(C(C)(C)C)c2)cc(C(C)(C)C)c1O |  | 17.8 µM (active) |
| CN(C)C(=S)SC(=S)N(C)C |  | 31.2 µM (active) |
| C=C(C)C(=O)OCCOCCOCCOCCOC(=O)C(=C)C | inactive |  |
| IC(I)I | inactive |  |

Read-out: Interleukin-8 (IL8), CXCL8 (gene 3576)
Test: BSK_3C_IL8: BioMAP Diversity Plus: 3C Assay for Interleukin-8 (IL8) Biomarker Activity (AID 2283020)
Settings: primary human endothelial cells (HUVEC); actives raise or lower the signal
Summary of the method: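 Primary human umbilical vein endothelial cells were dosed for 24 h. IL-8 was quantified by ELISA and fitted bidirectionally against DMSO. Cytotoxicity was assessed in parallel cultures by SRB staining at 560 nm.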

| SMILES | outcome | AC50 |
| --- | --- | --- |
| CS(=O)(=O)OCCCCOS(C)(=O)=O | inactive |  |
| CCN(CC)C(=O)N(CC)CC | inactive |  |
| Cc1cc(CCC(=O)OCCOCCOCCOC(=O)CCc2cc(C)c(O)c(C(C)(C)C)c2)cc(C(C)(C)C)c1O |  | 32.3 µM (active) |
| CN(C)C(=S)SC(=S)N(C)C |  | 3.95 µM (active) |
| C=C(C)C(=O)OCCOCCOCCOCCOC(=O)C(=C)C | inactive |  |
| IC(I)I | inactive |  |

Read-out: Monokine induced gamma interferon (MIG), CXCL9 (gene 4283)
Test: BSK_3C_MIG: BioMAP Diversity Plus: 3C Assay for Monokine induced gamma interferon (MIG) Biomarker Activity (AID 2283021)
Settings: primary human endothelial cells (HUVEC); actives raise or lower the signal
Summary of the method: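 HUVEC primary endothelial cultures dosed with chemical; MIG quantified by ELISA at 24 h. Data fitted bidirectionally against DMSO control, with parallel SRB total-protein staining for cytotoxicity.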

| SMILES | outcome |
| --- | --- |
| CS(=O)(=O)OCCCCOS(C)(=O)=O | inactive |
| CCN(CC)C(=O)N(CC)CC | inactive |
| Cc1cc(CCC(=O)OCCOCCOCCOC(=O)CCc2cc(C)c(O)c(C(C)(C)C)c2)cc(C(C)(C)C)c1O | inactive |
| CN(C)C(=S)SC(=S)N(C)C | inactive |
| C=C(C)C(=O)OCCOCCOCCOCCOC(=O)C(=C)C | inactive |
| IC(I)I | inactive |

Target: human Vitamin D Receptor (VDR), VDR (gene 7421) (UniProt P11473)
Sequence (P11473 whole entry, looked up): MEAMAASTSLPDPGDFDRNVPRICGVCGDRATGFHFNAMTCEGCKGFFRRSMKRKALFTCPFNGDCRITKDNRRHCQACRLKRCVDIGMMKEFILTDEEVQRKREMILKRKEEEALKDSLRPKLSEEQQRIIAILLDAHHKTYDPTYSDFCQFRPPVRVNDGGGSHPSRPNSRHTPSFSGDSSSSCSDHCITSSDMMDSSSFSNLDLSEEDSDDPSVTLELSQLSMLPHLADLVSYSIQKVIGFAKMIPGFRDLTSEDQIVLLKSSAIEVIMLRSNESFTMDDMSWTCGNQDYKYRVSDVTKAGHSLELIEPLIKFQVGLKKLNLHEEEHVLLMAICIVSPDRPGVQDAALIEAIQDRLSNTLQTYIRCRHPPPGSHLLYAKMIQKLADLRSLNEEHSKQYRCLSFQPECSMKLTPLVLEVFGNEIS
Test: ATG_VDR_TRANS: Attagene TRANS-FACTORIAL HepG2 Assay for human Vitamin D Receptor (VDR) (AID 2283022; active = hit-call score of the fitted dose curve at least 0.9, where 1 is the maximum)
Settings: not given
Summary of the method: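 Transactivation by an exogenous VDR-Gal4 chimera in transiently transfected HepG2 cells was measured as reporter transcript level 24 hours after chemical treatment. RT-PCR products were analysed by capillary electrophoresis and fitted in the positive direction relative to DMSO.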

| SMILES | outcome |
| --- | --- |
| COc1ccccc1N=Nc1c(S(=O)(=O)O)cc2cc(S(=O)(=O)O)cc(NC(C)=O)c2c1O | inactive |
| CCCCC1(COC(=O)CCC(=O)O)C(=O)N(c2ccccc2)N(c2ccccc2)C1=O | inactive |
| CS(C)=O | inactive |
| CCN(CC)C(=O)N(CC)CC | inactive |
| [Cl][Au]([Cl])[Cl] | inactive |
| CCCCC(CC)COC(C)=O (stereo not drawn) | inactive |
| CCN(CCN)c1cccc(C)c1 | inactive |
| C=CC(C)C#N (stereo not drawn) | inactive |
| CCOC(=O)C1OC1c1ccccc1 (stereo not drawn) | inactive |
| Brc1ccc(Br)c(Br)c1 | inactive |
| CC(=O)O[C@@H]1C[C@@H]2CC[C@@]1(C)C2(C)C | inactive |
| CN(C)C(=S)SC(=S)N(C)C | inactive |
| CC(C)CC(C)CC(O)CC(C)C (stereo not drawn) | inactive |
| O=CCc1ccccc1 | inactive |
| COc1ccc(N=Nc2cc(C)c(N=Nc3ccc(S(=O)(=O)O)cc3)cc2OC)cc1 | inactive |
| C=C(C)C(=O)OCCOC1CC2CC1C1C=CCC21 (stereo not drawn) | inactive |
| CCCC(=O)OC(C)(C)Cc1ccccc1 | inactive |
| CS(=O)(=O)c1ccc(Cl)cc1 | inactive |
| O=C(CC(=O)c1ccccc1)c1ccccc1 | inactive |
| C=Cc1ccc(C)cc1 | inactive |
| Cc1c(Cl)cccc1[N+](=O)[O-] | inactive |
| O=C(c1ccccc1)C(O)c1ccccc1 (stereo not drawn) | inactive |
| CN1C(=O)c2ccccc2C1=O | inactive |
| COCCOC(=O)c1ccccc1C(=O)OCCOC | inactive |

Read-out: not listed separately
Test: BSK_3C_SRB: Viability Assessment in the BioMAP Diversity Plus: 3C Assay (AID 2283023);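 also: fitted both ways against DMSO so a hit may be signal rise or drop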
Settings: primary human endothelial cells (HUVEC)
Summary of the method: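 Cytotoxicity readout in parallel HUVEC 3C cultures: after 24 h compound exposure, cells fixed with 10% TCA, stained with 0.1% SRB and read at 560 nm. Gain or loss relative to DMSO fitted.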

| SMILES | outcome | AC50 |
| --- | --- | --- |
| CS(=O)(=O)OCCCCOS(C)(=O)=O | inactive |  |
| CCN(CC)C(=O)N(CC)CC | inactive |  |
| Cc1cc(CCC(=O)OCCOCCOCCOC(=O)CCc2cc(C)c(O)c(C(C)(C)C)c2)cc(C(C)(C)C)c1O |  | 28.1 µM (active) |
| CN(C)C(=S)SC(=S)N(C)C |  | 19.9 µM (active) |
| C=C(C)C(=O)OCCOCCOCCOCCOC(=O)C(=C)C | inactive |  |
| IC(I)I | inactive |  |

Read-out: Matrix Metallopeptidase 1 (MMP1), MMP1 (gene 4312)
Test: BSK_BE3C_MMP1: BioMAP Diversity Plus: BE3C Assay for Matrix Metallopeptidase 1 (MMP1) Biomarker Activity (AID 2283024)
Settings: primary human bronchial epithelial cells; actives raise or lower the signal
Summary of the method: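 Human primary bronchial epithelial cells (BE3C system) dosed for 24 h; MMP-1 quantified by ELISA. Bidirectional fit against DMSO; cytotoxicity tracked in parallel cultures by SRB total-protein staining.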

| SMILES | outcome |
| --- | --- |
| CS(=O)(=O)OCCCCOS(C)(=O)=O | inactive |
| CCN(CC)C(=O)N(CC)CC | inactive |
| Cc1cc(CCC(=O)OCCOCCOCCOC(=O)CCc2cc(C)c(O)c(C(C)(C)C)c2)cc(C(C)(C)C)c1O | inactive |
| CN(C)C(=S)SC(=S)N(C)C | inactive |
| C=C(C)C(=O)OCCOCCOCCOCCOC(=O)C(=C)C | inactive |
| IC(I)I | inactive |

Read-out: not listed separately
Test: BSK_3C_Vis: BioMAP Diversity Plus: 3C Assay for Morphology Visualization (AID 2283025);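 also: fitted both ways so gain or loss versus DMSO counts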;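 as to AC50: light microscopy image of cell morphology used as background control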
Settings: primary human endothelial cells (HUVEC)
Summary of the method: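 Human umbilical vein endothelial cell morphology was inspected by light microscopy 24 h after chemical dosing; scored bidirectionally relative to DMSO.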

| SMILES | outcome | AC50 |
| --- | --- | --- |
| CS(=O)(=O)OCCCCOS(C)(=O)=O | inactive |  |
| CCN(CC)C(=O)N(CC)CC | inactive |  |
| Cc1cc(CCC(=O)OCCOCCOCCOC(=O)CCc2cc(C)c(O)c(C(C)(C)C)c2)cc(C(C)(C)C)c1O | inactive |  |
| CN(C)C(=S)SC(=S)N(C)C |  | 39.2 µM (active) |
| C=C(C)C(=O)OCCOCCOCCOCCOC(=O)C(=C)C | inactive |  |
| IC(I)I | inactive |  |
